# Experimental data taken from ChEMBL document CHEMBL1961873, “Compounds: GSK PKIS; Assays: Nanosyn kinase panel” (2012).
# Legend:
# [1] = target: Mitogen-activated protein kinase kinase kinase kinase 4 (Homo sapiens) (UniProt O95819); settings: at 1 µM;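 note: reported figure is an averaged inhibition value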
# [2] = target: Dual specificity mitogen-activated protein kinase kinase 1 (Homo sapiens) (UniProt Q02750); settings: at 0.1 µM
# [3] = target: Dual specificity mitogen-activated protein kinase kinase 1 (Homo sapiens) (UniProt Q02750); settings: at 1 µM
# [4] = target: Misshapen-like kinase 1 (Homo sapiens) (UniProt Q8N4C8); settings: at 0.1 µM
# [5] = target: Misshapen-like kinase 1 (Homo sapiens) (UniProt Q8N4C8); settings: at 1 µM
# [6] = target: T1, Serine/threonine-protein kinase 4 (Homo sapiens) (UniProt Q13043); settings: at 0.1 µM
# T1 sequence (whole entry): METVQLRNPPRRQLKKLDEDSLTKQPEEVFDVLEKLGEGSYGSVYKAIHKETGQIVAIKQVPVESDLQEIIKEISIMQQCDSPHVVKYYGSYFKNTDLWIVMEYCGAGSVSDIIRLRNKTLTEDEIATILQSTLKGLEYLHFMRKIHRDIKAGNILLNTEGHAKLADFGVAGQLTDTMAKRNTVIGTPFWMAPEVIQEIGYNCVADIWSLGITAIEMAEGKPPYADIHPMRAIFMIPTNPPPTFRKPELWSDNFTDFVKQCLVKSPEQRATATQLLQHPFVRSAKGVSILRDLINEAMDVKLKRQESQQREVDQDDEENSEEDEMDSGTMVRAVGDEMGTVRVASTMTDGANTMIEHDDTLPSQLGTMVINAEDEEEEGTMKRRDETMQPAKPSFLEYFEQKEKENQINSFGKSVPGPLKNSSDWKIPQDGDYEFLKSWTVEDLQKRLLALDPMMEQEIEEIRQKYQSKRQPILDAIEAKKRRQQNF
# [7] = target: T1, Serine/threonine-protein kinase 4 (Homo sapiens); settings: at 1 µM
# [8] = target: T2, Serine/threonine-protein kinase 3 (Homo sapiens) (UniProt Q13188); settings: at 0.1 µM
# T2 sequence (whole entry): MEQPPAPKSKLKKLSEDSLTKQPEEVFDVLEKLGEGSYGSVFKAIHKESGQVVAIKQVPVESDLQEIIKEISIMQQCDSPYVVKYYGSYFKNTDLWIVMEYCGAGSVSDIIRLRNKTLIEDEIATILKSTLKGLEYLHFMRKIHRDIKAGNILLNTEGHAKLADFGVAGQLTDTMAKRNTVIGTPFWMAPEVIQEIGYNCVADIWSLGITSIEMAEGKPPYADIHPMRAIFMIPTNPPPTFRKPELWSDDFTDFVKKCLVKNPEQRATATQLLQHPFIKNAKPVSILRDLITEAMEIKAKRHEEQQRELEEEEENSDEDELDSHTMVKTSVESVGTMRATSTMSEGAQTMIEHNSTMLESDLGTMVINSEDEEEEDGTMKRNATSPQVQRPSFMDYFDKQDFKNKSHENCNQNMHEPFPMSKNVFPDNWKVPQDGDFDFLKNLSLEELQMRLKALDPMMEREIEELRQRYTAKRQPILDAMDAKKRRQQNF
# [9] = target: T2, Serine/threonine-protein kinase 3 (Homo sapiens); settings: at 1 µM
# [10] = target: Serine/threonine-protein kinase 26 (Homo sapiens) (UniProt Q9P289); settings: at 0.1 µM
# Sequence of Serine/threonine-protein kinase 26 (Homo sapiens) (Q9P289 2-416 limits assumed): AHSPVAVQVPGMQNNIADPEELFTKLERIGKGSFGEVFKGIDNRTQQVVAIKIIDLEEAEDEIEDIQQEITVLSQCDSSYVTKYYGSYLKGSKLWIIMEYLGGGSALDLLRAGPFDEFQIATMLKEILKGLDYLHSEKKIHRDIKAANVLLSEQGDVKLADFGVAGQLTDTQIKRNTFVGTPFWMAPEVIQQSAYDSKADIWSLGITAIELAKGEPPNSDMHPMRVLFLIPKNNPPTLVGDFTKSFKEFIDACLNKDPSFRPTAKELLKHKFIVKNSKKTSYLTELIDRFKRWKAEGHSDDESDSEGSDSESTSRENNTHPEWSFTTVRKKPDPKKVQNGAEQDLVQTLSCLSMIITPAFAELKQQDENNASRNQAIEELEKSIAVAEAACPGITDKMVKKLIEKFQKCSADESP
# [11] = target: Serine/threonine-protein kinase 26 (Homo sapiens) (UniProt Q9P289); settings: at 1 µM
# [12] = target: Serine/threonine-protein kinase PAK 1 (Homo sapiens) (UniProt Q13153); settings: at 0.1 µM
# [13] = target: Serine/threonine-protein kinase PAK 1 (Homo sapiens) (UniProt Q13153); settings: at 1 µM
# [14] = target: Serine/threonine-protein kinase PAK 2 (Homo sapiens) (UniProt Q13177); settings: at 0.1 µM
# Sequence of Serine/threonine-protein kinase PAK 2 (Homo sapiens) (Q13177 whole entry): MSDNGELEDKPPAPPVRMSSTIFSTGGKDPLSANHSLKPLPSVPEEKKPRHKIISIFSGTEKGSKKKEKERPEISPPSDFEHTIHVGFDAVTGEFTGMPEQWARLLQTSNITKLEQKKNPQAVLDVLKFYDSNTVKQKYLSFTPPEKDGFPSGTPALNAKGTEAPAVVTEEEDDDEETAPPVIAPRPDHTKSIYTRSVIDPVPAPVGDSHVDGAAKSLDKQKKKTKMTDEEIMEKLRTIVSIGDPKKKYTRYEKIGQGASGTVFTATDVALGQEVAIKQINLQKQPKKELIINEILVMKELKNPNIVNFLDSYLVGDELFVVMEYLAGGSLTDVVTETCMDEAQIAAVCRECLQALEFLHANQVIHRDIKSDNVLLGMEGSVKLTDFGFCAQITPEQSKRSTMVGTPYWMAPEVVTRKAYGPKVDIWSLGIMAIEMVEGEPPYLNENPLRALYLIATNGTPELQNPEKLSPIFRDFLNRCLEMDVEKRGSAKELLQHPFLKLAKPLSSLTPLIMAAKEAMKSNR
# [15] = target: Serine/threonine-protein kinase PAK 2 (Homo sapiens) (UniProt Q13177); settings: at 1 µM
# [16] = target: Serine/threonine-protein kinase PAK 3 (Homo sapiens) (UniProt O75914); settings: at 0.1 µM
# Sequence of Serine/threonine-protein kinase PAK 3 (Homo sapiens) (O75914 whole entry, looked up): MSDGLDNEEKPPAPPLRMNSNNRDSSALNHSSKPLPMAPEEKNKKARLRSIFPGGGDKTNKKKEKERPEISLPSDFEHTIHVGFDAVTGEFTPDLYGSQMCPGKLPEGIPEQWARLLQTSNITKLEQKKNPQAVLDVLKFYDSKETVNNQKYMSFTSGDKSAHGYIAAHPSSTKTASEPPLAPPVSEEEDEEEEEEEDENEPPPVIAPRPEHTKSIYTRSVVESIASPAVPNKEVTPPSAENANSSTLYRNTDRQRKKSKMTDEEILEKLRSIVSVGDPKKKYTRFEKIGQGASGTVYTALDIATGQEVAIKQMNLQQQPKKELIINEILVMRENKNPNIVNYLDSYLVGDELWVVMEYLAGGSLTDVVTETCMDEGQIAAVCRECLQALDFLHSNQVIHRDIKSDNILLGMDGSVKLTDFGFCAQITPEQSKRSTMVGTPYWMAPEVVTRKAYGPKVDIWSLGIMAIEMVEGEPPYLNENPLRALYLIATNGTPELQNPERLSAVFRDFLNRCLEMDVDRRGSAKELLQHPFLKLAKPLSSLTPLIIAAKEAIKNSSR
# [17] = target: Serine/threonine-protein kinase PAK 3 (Homo sapiens) (UniProt O75914); settings: at 1 µM
# [18] = target: Serine/threonine-protein kinase PAK 5 (Homo sapiens) (UniProt Q9P286); settings: at 0.1 µM
# Sequence of Serine/threonine-protein kinase PAK 5 (Homo sapiens) (Q9P286 whole entry, looked up): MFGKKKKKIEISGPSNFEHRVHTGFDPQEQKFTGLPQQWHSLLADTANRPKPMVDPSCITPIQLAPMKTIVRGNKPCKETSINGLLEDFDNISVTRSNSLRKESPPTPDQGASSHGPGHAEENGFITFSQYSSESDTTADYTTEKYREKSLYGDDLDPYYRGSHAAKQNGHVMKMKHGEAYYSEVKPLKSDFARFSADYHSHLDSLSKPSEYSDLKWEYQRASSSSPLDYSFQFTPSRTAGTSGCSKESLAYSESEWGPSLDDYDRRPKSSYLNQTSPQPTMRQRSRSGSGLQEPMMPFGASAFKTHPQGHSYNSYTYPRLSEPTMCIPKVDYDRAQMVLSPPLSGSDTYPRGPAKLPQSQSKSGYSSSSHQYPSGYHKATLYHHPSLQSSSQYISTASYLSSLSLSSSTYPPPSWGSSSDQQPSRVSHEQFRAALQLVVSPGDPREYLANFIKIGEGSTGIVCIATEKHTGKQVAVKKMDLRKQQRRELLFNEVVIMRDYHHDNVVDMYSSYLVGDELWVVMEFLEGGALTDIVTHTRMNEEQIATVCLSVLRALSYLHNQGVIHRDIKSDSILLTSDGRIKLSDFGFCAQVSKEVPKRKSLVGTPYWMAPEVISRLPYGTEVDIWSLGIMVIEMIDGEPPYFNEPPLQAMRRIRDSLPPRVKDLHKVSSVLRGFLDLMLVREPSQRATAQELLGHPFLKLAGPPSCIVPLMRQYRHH
# [19] = target: Serine/threonine-protein kinase PAK 5 (Homo sapiens) (UniProt Q9P286); settings: at 1 µM
# [20] = target: Serine/threonine-protein kinase PAK 6 (Homo sapiens) (UniProt Q9NQU5); settings: at 0.1 µM;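 note: mean PAK6 inhibition reported from the GSK PKIS screen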
# Sequence of Serine/threonine-protein kinase PAK 6 (Homo sapiens) (Q9NQU5 whole entry, looked up): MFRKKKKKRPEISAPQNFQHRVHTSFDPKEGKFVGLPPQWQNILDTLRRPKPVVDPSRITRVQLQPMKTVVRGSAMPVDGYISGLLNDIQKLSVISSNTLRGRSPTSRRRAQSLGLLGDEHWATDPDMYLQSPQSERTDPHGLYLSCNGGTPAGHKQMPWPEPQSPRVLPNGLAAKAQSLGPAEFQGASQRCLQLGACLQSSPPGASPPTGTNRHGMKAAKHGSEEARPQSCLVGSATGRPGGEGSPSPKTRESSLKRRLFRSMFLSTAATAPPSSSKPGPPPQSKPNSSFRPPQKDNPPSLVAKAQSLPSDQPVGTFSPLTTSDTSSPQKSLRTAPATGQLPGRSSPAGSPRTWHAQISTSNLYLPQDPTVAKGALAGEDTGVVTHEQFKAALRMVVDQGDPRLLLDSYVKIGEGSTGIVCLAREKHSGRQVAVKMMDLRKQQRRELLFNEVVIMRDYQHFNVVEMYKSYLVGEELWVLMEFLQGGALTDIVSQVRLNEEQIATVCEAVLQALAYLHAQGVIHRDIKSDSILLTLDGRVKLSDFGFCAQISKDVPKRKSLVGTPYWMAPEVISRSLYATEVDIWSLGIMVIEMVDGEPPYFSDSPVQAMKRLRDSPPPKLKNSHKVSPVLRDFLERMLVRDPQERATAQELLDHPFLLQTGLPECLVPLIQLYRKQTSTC
# Sequence of Dual specificity mitogen-activated protein kinase kinase 1 (Homo sapiens) (Q02750 whole entry): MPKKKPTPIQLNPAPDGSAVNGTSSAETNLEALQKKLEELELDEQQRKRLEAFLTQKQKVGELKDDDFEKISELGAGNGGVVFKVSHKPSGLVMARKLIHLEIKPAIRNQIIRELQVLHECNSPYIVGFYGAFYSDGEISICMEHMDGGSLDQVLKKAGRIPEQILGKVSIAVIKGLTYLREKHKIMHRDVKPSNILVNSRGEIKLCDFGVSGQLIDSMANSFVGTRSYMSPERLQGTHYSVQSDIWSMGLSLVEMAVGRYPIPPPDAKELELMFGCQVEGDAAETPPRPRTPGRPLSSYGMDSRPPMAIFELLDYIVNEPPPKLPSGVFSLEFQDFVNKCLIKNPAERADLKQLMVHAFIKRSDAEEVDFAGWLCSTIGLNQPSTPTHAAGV
# Sequence of Mitogen-activated protein kinase kinase kinase kinase 4 (Homo sapiens) (O95819 2-1239 limits assumed): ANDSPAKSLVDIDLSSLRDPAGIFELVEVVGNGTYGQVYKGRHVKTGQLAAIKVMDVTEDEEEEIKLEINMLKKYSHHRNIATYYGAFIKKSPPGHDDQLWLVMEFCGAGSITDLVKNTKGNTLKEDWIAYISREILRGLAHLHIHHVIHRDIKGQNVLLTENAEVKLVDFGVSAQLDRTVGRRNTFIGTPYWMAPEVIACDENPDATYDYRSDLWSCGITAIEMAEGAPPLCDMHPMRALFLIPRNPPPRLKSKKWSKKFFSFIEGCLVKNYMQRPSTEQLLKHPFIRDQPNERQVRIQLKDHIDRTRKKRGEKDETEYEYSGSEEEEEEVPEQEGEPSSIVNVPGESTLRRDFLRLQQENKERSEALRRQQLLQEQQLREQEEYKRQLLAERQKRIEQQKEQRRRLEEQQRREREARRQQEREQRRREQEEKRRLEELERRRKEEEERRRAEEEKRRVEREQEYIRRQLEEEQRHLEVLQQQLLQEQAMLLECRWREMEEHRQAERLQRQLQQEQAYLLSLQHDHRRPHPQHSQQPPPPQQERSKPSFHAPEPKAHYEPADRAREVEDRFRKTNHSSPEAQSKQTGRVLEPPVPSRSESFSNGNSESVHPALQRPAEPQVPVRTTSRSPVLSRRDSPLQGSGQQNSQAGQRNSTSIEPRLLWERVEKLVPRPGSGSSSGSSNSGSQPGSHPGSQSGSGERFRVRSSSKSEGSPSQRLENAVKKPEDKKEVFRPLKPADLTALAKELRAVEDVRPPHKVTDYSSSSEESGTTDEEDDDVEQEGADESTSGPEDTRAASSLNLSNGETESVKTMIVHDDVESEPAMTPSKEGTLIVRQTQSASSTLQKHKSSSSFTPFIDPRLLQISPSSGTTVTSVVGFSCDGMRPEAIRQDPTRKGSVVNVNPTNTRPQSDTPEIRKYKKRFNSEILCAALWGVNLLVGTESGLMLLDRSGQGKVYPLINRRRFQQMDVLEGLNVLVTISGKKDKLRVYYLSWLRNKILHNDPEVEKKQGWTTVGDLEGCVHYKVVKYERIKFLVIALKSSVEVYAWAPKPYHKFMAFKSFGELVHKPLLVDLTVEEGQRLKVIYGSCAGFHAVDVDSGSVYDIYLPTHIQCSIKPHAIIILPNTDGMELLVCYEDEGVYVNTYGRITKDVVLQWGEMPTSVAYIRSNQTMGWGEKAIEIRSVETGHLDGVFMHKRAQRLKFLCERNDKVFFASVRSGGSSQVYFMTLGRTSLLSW
Structure (SMILES),inhibition [1],inhibition [2],inhibition [3],inhibition [4],inhibition [5],inhibition [6],inhibition [7],inhibition [8],inhibition [9],inhibition [10],inhibition [11],inhibition [12],inhibition [13],inhibition [14],inhibition [15],inhibition [16],inhibition [17],inhibition [18],inhibition [19],inhibition [20]
COC(=O)Nc1nc2ccc(Sc3ccc(NC(=O)Nc4cc(C(F)(F)F)ccc4F)cc3)cc2[nH]1,7.12%,-0.42%,0.12%,0.07%,0.67%,2.61%,3.26%,2.16%,1.83%,1.18%,-1.61%,-1.15%,-1.32%,10.8%,0.18%,-0.08%,0.83%,6.86%,-2.02%,-4.57%
N#Cc1ccc(Oc2nccc(-c3c(-c4ccc(F)cc4)ncn3C3CCNCC3)n2)cc1,5.64%,4.35%,3.84%,6.9%,7.67%,3.35%,4.07%,5.75%,4.78%,-1.67%,-2.91%,7.47%,7.87%,1.65%,2.68%,4.55%,4.04%,2.41%,0.4%,-4.78%
NC(=O)c1ccc(Oc2nccc(-c3c(-c4ccc(F)cc4)ncn3C3CCNCC3)n2)cc1,3.93%,4.51%,4.62%,6.11%,6.81%,4.07%,4.99%,8.2%,7.98%,-1.23%,2.28%,10%,11%,2.27%,2.2%,6.67%,9.21%,4.23%,0.82%,-4.02%
NC(=O)c1cc(-c2ccncc2)cc(-c2ccccc2)c1N,32.3%,6.3%,5.89%,11.2%,26.1%,3.19%,6.8%,3.96%,3.58%,-0.07%,-1.56%,7.55%,6.44%,2.07%,2.41%,7.15%,6.71%,1.02%,2.18%,-0.84%
C[C@@H](Oc1cc(-n2cnc3ccc(OCC4CCN(C)CC4)cc32)sc1C(N)=O)c1ccccc1Cl,11.6%,6.35%,5.61%,6.3%,10.1%,14.8%,56.7%,11.7%,39.7%,-8.39%,–,9.41%,11.3%,3.01%,3.81%,6.02%,6.85%,5.72%,7.38%,–
NC(=O)Cc1ccccc1Oc1nccc(-c2c(-c3ccc(F)cc3)ncn2C2CCNCC2)n1,6.68%,2.01%,2.53%,4.37%,6.95%,1.4%,3.79%,2.69%,4.24%,-0.95%,-1.77%,4.71%,7.55%,1.39%,1.36%,0.09%,3.36%,-1.8%,-2.81%,1.97%
Fc1ccc(-c2ncn(CCCN3CCOCC3)c2-c2ccncc2)cc1,5.83%,-0.25%,0.32%,1.73%,2.89%,1.3%,4.22%,-0.13%,2.5%,0.94%,0.15%,2.56%,3.02%,-0.59%,-0.77%,0.6%,0.53%,–,–,-0.97%
CCC(=O)Nc1ccc(C)c(-c2ccc(C(=O)NCC3CC3)cc2)c1,5.43%,3.72%,2.87%,7.03%,5.64%,2.76%,3.12%,3.02%,2.84%,-1.82%,-3.71%,3.98%,9.02%,0.42%,0.8%,2.56%,3.37%,-0.07%,-2.96%,-8.71%
C/C(Nc1ccc(S(N)(=O)=O)cc1)=C1/C(=O)Nc2ccccc21,88.3%,-1.13%,0.96%,34.1%,85.3%,10.2%,55.3%,3.63%,42.3%,-1.9%,15.6%,-3.4%,2.37%,-1.56%,-1.06%,-1.9%,-1.11%,-6.43%,2.88%,-4.08%
COc1cc2ncn(-c3cc(OCc4cccs4)c(C(N)=O)s3)c2cc1OC,67.2%,3.5%,2.83%,18%,63.5%,20.6%,65.5%,19.5%,62.6%,2.25%,0.69%,5.82%,5.75%,0.62%,0.03%,2%,4.56%,8.19%,8.5%,6.2%
Nc1nccc(-c2c(-c3ccc(F)cc3)ncn2C2CCC(O)CC2)n1 (centres undefined),72.8%,-3.17%,-3.2%,6.81%,62.4%,0.86%,22%,-0.05%,14.6%,0.75%,4.04%,-2.38%,-3.74%,-0.84%,-0.18%,-3.15%,-3.59%,-2.46%,0.21%,4.1%
C[C@@H](Oc1cc(-n2cnc3ccc(OC4CCN(C)CC4)cc32)sc1C(N)=O)c1ccccc1Cl,7.81%,1.83%,2.54%,6.26%,5.92%,4.68%,19.5%,6.85%,13.4%,-3.27%,–,5.45%,7.26%,1.74%,2.5%,5.07%,10.3%,4.34%,5.61%,–
Fc1ccc(-c2c(-c3ccncc3)nc3n2CCS3)cc1,10.8%,3.75%,4.29%,4.97%,9.56%,1.09%,2.38%,1.69%,3.46%,-0.47%,1.66%,6.15%,-0.03%,-0.52%,0.49%,2.55%,3.16%,1.47%,3.62%,1.52%
c1ccc(Oc2ccc(Nc3ncc(-c4ccccc4)o3)cc2)cc1,6.86%,0.88%,1.76%,3.49%,7.84%,1.03%,1.83%,0.33%,0.37%,-1.17%,0.79%,-1.14%,6.59%,0.5%,-0.36%,0.64%,0.63%,-0.61%,2.2%,-2.49%
NC(=O)c1cc(-c2ccc(F)cc2)cc(-c2ccncc2)c1N,9.21%,5.61%,3.83%,4.49%,10%,3.76%,5.59%,4.31%,5.48%,-2.72%,-1.28%,5.31%,6.13%,0.6%,1.36%,4.12%,4.25%,-1.26%,1.21%,-6.76%
CN(C)CCCNc1nccc(-c2c(-c3ccc(F)cc3)nn3cc(C(F)(F)F)ccc23)n1,10.6%,1.86%,2.52%,5.22%,7.76%,2.92%,4.75%,3.38%,3.61%,-0.11%,0.55%,-1.51%,-0.15%,1.45%,1.67%,1.76%,2.77%,0.97%,1.58%,2.33%
FC(F)(F)c1cccc(Nc2nccc(-c3cnn4nc(-c5ccccc5)ccc34)n2)c1,3.3%,2.8%,3.14%,3.38%,3.06%,1.12%,3.6%,3.94%,3.81%,0.42%,-3.24%,6.28%,3.48%,0.33%,0.77%,2.74%,2.27%,-0.43%,-0.64%,-2.37%
